# Results published in ChEMBL document CHEMBL2218924, “A broad activity screen in support of a chemogenomic map for kinase signalling research and drug discovery” (Biochem J, 2013).
# Columns and labels:
# [1] = target: Tyrosine-protein kinase ABL1 (Homo sapiens) (UniProt P00519); details: at 1 µM
# [2] = target: Tyrosine-protein kinase ABL1 (Homo sapiens) (UniProt P00519); details: at 10 µM
# [3] = target: T1, Aurora kinase A (Homo sapiens) (UniProt O14965); details: at 1 µM
# T1 sequence (whole entry): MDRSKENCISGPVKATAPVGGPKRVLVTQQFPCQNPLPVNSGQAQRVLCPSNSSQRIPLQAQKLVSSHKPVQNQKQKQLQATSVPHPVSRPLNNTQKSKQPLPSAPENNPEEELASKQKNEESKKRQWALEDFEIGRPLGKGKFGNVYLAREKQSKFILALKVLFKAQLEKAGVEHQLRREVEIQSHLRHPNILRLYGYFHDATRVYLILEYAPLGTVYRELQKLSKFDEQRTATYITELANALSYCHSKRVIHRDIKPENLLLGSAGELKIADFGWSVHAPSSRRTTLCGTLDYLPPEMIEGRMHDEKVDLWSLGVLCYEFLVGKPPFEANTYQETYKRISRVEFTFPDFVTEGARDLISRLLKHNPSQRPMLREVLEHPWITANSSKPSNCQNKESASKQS
# [4] = target: T1, Aurora kinase A (Homo sapiens); details: at 10 µM
# [5] = target: Tyrosine-protein kinase receptor UFO (Homo sapiens) (UniProt P30530); details: at 1 µM
# Sequence of Tyrosine-protein kinase receptor UFO (Homo sapiens) (P30530 whole entry): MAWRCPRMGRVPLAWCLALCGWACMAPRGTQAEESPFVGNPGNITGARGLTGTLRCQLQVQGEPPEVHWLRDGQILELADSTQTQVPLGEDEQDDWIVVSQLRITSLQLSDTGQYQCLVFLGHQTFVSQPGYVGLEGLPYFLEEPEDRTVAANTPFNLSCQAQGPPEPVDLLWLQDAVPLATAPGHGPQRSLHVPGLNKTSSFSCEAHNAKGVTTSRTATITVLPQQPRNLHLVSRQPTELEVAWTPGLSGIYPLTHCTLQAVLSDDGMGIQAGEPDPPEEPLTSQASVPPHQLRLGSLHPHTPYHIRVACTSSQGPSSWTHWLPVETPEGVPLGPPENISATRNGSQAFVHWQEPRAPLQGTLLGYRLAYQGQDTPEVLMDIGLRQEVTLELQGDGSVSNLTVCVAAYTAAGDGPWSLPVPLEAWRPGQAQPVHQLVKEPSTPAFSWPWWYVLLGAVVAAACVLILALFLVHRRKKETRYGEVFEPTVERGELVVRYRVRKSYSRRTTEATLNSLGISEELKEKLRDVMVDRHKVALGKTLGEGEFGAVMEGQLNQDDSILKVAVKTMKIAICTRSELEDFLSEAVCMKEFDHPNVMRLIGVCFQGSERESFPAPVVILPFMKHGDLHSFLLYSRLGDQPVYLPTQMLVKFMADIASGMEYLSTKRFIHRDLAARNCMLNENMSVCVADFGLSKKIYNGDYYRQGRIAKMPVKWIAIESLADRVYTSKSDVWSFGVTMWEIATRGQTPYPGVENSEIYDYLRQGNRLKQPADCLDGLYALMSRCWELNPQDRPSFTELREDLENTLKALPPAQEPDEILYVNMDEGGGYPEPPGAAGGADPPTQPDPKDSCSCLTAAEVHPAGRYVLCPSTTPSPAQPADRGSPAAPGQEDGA
# [6] = target: Tyrosine-protein kinase receptor UFO (Homo sapiens) (UniProt P30530); details: at 10 µM
# [7] = target: Tyrosine-protein kinase Blk (Homo sapiens) (UniProt P51451); details: at 10 µM
# Sequence of Tyrosine-protein kinase Blk (Homo sapiens) (P51451 2-505 limits assumed): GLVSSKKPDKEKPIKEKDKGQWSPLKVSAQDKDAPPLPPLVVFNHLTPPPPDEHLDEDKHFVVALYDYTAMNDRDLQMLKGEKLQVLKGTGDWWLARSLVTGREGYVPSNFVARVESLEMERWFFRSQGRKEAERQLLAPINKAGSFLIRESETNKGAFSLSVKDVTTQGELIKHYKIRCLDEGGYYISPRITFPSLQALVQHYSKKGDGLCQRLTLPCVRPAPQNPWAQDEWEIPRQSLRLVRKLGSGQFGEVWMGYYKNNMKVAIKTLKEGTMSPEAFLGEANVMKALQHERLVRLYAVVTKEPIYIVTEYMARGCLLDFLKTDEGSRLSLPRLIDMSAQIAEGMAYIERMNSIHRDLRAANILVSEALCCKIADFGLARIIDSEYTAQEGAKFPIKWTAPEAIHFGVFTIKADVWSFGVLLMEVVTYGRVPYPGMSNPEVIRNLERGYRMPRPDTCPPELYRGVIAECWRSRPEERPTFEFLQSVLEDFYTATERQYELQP
# [8] = target: Tyrosine-protein kinase Blk (Homo sapiens) (UniProt P51451); details: at 1 µM
# [9] = target: T2, Mitogen-activated protein kinase kinase kinase 5 (Homo sapiens) (UniProt Q99683); details: at 10 µM
# T2 sequence (whole entry): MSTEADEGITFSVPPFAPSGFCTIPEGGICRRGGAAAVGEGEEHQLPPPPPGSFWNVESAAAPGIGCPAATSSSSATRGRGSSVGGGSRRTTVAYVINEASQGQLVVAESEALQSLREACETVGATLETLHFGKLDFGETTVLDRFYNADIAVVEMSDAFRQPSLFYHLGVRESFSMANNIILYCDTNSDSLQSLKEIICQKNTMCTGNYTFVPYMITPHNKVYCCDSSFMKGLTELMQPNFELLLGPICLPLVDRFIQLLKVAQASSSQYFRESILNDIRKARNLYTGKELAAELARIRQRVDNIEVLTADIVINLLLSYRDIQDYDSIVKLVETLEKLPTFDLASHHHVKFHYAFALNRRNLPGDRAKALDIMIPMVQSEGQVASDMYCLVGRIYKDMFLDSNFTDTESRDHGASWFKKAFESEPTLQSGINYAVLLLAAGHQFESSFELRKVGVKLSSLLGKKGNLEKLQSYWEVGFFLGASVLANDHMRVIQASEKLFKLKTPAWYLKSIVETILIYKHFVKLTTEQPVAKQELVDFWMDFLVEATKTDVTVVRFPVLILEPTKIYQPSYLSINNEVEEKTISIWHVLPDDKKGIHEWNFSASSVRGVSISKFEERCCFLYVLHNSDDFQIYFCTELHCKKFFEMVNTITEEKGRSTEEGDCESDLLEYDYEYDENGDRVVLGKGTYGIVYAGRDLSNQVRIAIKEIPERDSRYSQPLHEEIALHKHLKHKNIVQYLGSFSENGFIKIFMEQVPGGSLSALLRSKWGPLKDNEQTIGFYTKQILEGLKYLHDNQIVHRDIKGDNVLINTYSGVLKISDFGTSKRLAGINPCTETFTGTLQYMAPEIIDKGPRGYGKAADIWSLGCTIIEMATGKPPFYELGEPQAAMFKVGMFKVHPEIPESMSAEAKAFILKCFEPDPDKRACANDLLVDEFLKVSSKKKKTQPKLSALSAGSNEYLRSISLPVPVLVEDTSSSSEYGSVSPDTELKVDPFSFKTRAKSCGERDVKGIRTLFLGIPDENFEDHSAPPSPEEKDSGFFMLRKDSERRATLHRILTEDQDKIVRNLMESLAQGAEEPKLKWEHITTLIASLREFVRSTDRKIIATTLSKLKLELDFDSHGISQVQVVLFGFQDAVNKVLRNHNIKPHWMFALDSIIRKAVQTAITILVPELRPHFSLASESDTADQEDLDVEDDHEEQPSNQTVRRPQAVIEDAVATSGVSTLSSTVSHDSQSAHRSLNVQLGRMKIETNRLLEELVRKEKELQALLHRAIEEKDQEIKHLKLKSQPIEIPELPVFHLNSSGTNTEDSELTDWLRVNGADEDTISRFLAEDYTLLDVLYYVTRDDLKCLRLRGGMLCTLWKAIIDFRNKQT
# [10] = target: Aurora kinase B (Homo sapiens) (UniProt Q96GD4); details: at 1 µM
# Sequence of Aurora kinase B (Homo sapiens) (Q96GD4 whole entry): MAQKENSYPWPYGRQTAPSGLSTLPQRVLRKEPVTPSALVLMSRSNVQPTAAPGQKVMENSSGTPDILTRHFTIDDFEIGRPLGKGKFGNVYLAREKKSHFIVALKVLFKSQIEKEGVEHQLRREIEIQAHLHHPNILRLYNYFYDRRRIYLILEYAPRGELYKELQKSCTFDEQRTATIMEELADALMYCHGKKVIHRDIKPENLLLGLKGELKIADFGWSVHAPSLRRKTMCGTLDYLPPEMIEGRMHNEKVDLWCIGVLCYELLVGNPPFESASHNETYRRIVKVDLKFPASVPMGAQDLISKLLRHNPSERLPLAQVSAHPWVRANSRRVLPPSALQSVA
# [11] = target: Aurora kinase B (Homo sapiens) (UniProt Q96GD4); details: at 10 µM
# [12] = target: T3, Aurora kinase C (Homo sapiens) (UniProt Q9UQB9); details: at 1 µM
# T3 sequence (whole entry): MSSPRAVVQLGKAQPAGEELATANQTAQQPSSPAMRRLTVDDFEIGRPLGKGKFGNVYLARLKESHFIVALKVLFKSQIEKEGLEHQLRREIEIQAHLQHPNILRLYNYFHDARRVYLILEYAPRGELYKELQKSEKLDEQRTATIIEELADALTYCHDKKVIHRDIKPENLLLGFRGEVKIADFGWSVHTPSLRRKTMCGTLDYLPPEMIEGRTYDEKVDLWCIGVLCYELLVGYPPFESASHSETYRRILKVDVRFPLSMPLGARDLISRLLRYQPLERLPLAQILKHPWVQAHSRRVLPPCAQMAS
# [13] = target: T3, Aurora kinase C (Homo sapiens); details: at 10 µM
# [14] = target: Protein-tyrosine kinase 6 (Homo sapiens) (UniProt Q13882); details: at 1 µM
# [15] = target: Protein-tyrosine kinase 6 (Homo sapiens) (UniProt Q13882); details: at 10 µM
# [16] = target: Tyrosine-protein kinase ABL2 (Homo sapiens) (UniProt P42684); details: at 1 µM
# Sequence of Tyrosine-protein kinase ABL2 (Homo sapiens) (P42684 whole entry): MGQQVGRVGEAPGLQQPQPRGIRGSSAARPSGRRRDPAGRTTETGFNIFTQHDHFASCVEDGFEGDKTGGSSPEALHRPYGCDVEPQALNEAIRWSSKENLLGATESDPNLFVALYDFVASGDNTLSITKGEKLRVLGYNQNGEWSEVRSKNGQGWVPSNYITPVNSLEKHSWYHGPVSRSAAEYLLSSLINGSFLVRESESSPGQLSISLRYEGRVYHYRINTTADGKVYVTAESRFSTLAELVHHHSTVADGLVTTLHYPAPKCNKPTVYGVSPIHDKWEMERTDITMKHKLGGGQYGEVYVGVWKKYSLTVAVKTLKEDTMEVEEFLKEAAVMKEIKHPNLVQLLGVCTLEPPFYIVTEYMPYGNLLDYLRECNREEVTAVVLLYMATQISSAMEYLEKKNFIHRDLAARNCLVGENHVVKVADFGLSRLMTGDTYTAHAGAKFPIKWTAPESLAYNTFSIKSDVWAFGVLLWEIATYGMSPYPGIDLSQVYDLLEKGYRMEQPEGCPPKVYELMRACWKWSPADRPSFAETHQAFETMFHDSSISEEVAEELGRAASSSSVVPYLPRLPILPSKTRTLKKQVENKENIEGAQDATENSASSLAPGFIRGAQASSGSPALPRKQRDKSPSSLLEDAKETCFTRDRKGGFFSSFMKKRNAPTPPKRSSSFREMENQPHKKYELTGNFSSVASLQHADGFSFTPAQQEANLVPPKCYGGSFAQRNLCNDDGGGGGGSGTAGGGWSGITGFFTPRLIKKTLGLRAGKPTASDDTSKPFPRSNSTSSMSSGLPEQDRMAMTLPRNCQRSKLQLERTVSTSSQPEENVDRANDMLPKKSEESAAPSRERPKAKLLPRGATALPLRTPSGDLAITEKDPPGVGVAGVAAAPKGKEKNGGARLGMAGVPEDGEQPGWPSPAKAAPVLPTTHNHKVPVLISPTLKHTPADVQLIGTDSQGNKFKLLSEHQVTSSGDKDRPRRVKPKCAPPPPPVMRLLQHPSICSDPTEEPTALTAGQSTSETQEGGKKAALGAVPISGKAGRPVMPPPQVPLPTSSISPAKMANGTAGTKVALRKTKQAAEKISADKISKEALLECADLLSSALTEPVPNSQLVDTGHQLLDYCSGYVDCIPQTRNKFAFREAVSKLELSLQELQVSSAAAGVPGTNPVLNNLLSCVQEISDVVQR
# [17] = target: Tyrosine-protein kinase ABL2 (Homo sapiens) (UniProt P42684); details: at 10 µM
# [18] = target: Tyrosine-protein kinase BTK (Homo sapiens) (UniProt Q06187); details: at 1 µM
# Sequence of Tyrosine-protein kinase BTK (Homo sapiens) (Q06187 whole entry): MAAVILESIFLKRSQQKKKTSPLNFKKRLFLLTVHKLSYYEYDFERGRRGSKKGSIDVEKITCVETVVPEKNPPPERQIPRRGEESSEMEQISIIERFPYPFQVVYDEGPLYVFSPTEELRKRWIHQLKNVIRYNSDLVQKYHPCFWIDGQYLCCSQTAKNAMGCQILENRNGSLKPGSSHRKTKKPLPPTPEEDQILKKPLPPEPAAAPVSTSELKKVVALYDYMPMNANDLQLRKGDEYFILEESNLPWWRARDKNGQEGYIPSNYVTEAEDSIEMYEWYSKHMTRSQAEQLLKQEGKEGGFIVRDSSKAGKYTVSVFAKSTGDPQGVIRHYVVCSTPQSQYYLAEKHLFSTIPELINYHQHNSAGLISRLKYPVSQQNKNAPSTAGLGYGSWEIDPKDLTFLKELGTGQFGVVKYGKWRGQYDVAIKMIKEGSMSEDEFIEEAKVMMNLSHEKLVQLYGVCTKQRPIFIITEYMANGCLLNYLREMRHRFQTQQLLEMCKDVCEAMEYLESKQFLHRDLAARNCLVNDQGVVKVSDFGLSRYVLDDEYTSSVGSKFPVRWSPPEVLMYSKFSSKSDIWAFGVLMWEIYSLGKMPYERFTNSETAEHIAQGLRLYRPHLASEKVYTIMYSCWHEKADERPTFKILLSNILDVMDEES
# [19] = target: Tyrosine-protein kinase BTK (Homo sapiens) (UniProt Q06187); details: at 10 µM
# Sequence of Tyrosine-protein kinase ABL1 (Homo sapiens) (P00519 whole entry): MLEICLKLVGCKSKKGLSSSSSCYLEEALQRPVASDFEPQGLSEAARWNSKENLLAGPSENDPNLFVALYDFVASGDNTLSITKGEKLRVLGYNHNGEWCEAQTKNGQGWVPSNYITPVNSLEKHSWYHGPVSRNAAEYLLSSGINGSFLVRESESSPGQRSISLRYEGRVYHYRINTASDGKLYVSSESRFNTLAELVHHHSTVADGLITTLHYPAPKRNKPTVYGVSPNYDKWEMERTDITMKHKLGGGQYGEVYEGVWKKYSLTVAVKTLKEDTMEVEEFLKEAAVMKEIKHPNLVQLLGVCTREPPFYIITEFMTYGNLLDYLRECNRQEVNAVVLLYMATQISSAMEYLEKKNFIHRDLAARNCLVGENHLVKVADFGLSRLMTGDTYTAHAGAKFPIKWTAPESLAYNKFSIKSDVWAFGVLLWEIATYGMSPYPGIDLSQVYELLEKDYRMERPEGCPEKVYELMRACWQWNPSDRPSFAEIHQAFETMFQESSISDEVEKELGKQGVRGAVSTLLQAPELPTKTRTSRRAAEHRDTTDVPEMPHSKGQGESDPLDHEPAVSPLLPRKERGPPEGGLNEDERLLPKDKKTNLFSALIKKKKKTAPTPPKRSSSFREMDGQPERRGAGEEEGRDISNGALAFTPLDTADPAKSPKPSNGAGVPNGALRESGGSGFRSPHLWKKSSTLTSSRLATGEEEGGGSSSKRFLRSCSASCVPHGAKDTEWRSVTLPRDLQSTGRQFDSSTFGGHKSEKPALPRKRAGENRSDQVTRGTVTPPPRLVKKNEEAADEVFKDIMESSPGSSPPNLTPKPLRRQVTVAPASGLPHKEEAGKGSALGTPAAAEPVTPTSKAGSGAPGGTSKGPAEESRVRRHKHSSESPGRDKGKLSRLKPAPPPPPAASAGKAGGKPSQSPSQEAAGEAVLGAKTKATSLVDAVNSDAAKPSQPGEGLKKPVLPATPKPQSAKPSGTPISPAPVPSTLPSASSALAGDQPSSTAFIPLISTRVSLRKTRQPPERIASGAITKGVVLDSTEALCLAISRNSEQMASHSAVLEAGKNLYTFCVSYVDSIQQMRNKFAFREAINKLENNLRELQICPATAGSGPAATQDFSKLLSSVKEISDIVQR
smiles,measurement,setting,value
COc1ccc(Cl)cc1NC(=O)Nc1cc(C)nc2ccccc12,residual activity,[1],87%
same,residual activity,[2],145%
same,residual activity,[3],89%
same,residual activity,[4],136%
same,residual activity,[5],98%
same,residual activity,[6],88%
same,residual activity,[7],78%
N#C/C(=C\c1ccc(O)c(O)c1)C(=O)NCc1ccccc1,residual activity,[6],77%
same,residual activity,[8],104%
N#Cc1c(NC(=O)c2cccc3ccccc23)sc2c1CCCC2,residual activity,[9],80%
same,residual activity,[3],92%
same,residual activity,[10],69%
same,residual activity,[11],69%
same,residual activity,[12],98%
same,residual activity,[13],97%
same,residual activity,[5],96%
same,residual activity,[6],79%
same,residual activity,[7],97%
Cc1cc(C)c(/C=C2\C(=O)Nc3ccccc32)[nH]1,residual activity,[10],6%
same,residual activity,[11],0%
same,residual activity,[5],31%
same,residual activity,[6],21%
same,residual activity,[14],103%
same,residual activity,[15],104%
same,residual activity,[8],65%
same,residual activity,[7],32%
COc1ccc2c(c1)c(C1=C(c3c[nH]c4ccccc34)C(=O)NC1=O)cn2CCCN(C)C,residual activity,[1],107%
same,residual activity,[2],114%
same,residual activity,[16],113%
same,residual activity,[17],74%
same,residual activity,[3],100%
same,residual activity,[4],97%
same,residual activity,[10],39%
same,residual activity,[11],7%
same,residual activity,[13],59%
same,residual activity,[6],40%
same,residual activity,[14],98%
same,residual activity,[15],82%
same,residual activity,[8],57%
same,residual activity,[7],7%
O=C(Nc1ccc(Cl)cc1)c1ccccc1NCc1ccncc1,residual activity,[1],81%
same,residual activity,[2],52%
same,residual activity,[3],39%
same,residual activity,[4],18%
same,residual activity,[10],100%
same,residual activity,[11],37%
same,residual activity,[13],70%
same,residual activity,[14],21%
same,residual activity,[15],1%
O=C1Cc2c([nH]c3ccc(Br)cc23)-c2ccccc2N1,residual activity,[1],64%
same,residual activity,[2],39%
same,residual activity,[16],76%
same,residual activity,[17],45%
same,residual activity,[3],97%
same,residual activity,[4],66%
same,residual activity,[10],69%
same,residual activity,[11],15%
same,residual activity,[12],76%
same,residual activity,[13],71%
same,residual activity,[14],95%
same,residual activity,[15],72%
CCN1/C(=C/C(C)=O)Sc2ccc(OC)cc21,residual activity,[2],79%
same,residual activity,[17],81%
same,residual activity,[11],122%
same,residual activity,[5],77%
same,residual activity,[6],75%
CC(C)N(CCC(=O)c1ccc2ccccc2c1)Cc1ccccc1,residual activity,[11],83%
same,residual activity,[12],76%
same,residual activity,[13],61%
same,residual activity,[5],69%
same,residual activity,[6],74%
Nc1nc(Nc2ccc(S(N)(=O)=O)cc2)nn1C(=O)c1c(F)cccc1F,residual activity,[9],46%
same,residual activity,[16],34%
same,residual activity,[17],8%
same,residual activity,[12],6%
same,residual activity,[13],1%
same,residual activity,[5],56%
same,residual activity,[6],13%
same,residual activity,[14],106%
same,residual activity,[15],74%
same,residual activity,[8],74%
same,residual activity,[7],9%
O=c1cc(N2CCOCC2)oc2c(-c3ccccc3)cccc12,residual activity,[14],101%
same,residual activity,[15],101%
CN(C)S(=O)(=O)c1ccc2c(c1)/C(=C/c1cc3c([nH]1)CCCC3)C(=O)N2,residual activity,[1],77%
same,residual activity,[2],72%
same,residual activity,[16],114%
same,residual activity,[17],75%
same,residual activity,[3],36%
same,residual activity,[4],13%
same,residual activity,[10],-1%
same,residual activity,[11],1%
same,residual activity,[12],75%
same,residual activity,[13],52%
same,residual activity,[5],51%
same,residual activity,[6],36%
same,residual activity,[14],98%
same,residual activity,[15],94%
same,residual activity,[18],91%
same,residual activity,[19],50%
same,residual activity,[8],10%
same,residual activity,[7],2%
O=C1Nc2ccccc2/C1=C\c1c(Cl)[nH]c2ccccc12,residual activity,[9],70%
same,residual activity,[11],59%
same,residual activity,[6],58%
same,residual activity,[15],54%
same,residual activity,[19],80%
O=C1NC(=O)C(c2cn(CCCO)c3ncccc23)=C1c1cnccn1,residual activity,[9],78%
same,residual activity,[3],78%
same,residual activity,[4],81%
same,residual activity,[10],14%
same,residual activity,[11],9%
same,residual activity,[12],97%
same,residual activity,[13],88%
same,residual activity,[5],61%
same,residual activity,[6],59%
same,residual activity,[8],78%
same,residual activity,[7],69%
O=c1c(-c2ccc(F)cc2)c(-c2ccncc2)[nH]n1-c1ccc(Cl)cc1,residual activity,[9],119%
same,residual activity,[2],68%
same,residual activity,[17],53%
same,residual activity,[14],59%
same,residual activity,[15],7%
same,residual activity,[8],101%
same,residual activity,[7],74%
CN([C@@H](Cc1ccc(OS(=O)(=O)c2cccc3cnccc23)cc1)C(=O)N1CCN(c2ccccc2)CC1)S(=O)(=O)c1cccc2cnccc12,residual activity,[2],86%
same,residual activity,[18],100%
same,residual activity,[19],86%
same,residual activity,[8],98%
same,residual activity,[7],81%
Nc1nccc(-c2c(-c3ccc(F)cc3)ncn2C2CCNCC2)n1,residual activity,[17],65%
same,residual activity,[11],72%
same,residual activity,[13],78%
same,residual activity,[15],30%
CC(C)(C)c1nc2c3ccc(F)cc3c3c(=O)[nH]ccc3c2[nH]1,residual activity,[9],35%
same,residual activity,[17],100%
same,residual activity,[3],13%
same,residual activity,[4],25%
same,residual activity,[10],1%
same,residual activity,[11],-1%
same,residual activity,[12],11%
same,residual activity,[13],7%
same,residual activity,[5],40%
same,residual activity,[6],59%
same,residual activity,[18],71%
same,residual activity,[19],59%
O=S(=O)(c1cccc2cnccc12)N1CCCNCC1,residual activity,[17],80%
same,residual activity,[13],59%
CSc1nc(-c2ccc(F)cc2)c(-c2ccnc(NC(C)c3ccccc3)c2)[nH]1 (stereo not drawn),residual activity,[9],86%
same,residual activity,[10],46%
same,residual activity,[11],13%
same,residual activity,[5],101%
same,residual activity,[6],85%
same,residual activity,[15],89%
same,residual activity,[18],90%
same,residual activity,[19],91%
same,residual activity,[8],98%
same,residual activity,[7],63%
CCOc1nc(NC(=O)Cc2cc(OC)ccc2OC)cc(N)c1C#N,residual activity,[12],78%
same,residual activity,[14],60%
same,residual activity,[15],50%
same,residual activity,[18],81%
same,residual activity,[19],78%
Fc1ccc(-c2nc3n(c2-c2ccncc2)CCS3)cc1,residual activity,[9],83%
same,residual activity,[16],96%
same,residual activity,[17],77%
same,residual activity,[12],98%
same,residual activity,[13],95%
same,residual activity,[18],100%
same,residual activity,[19],98%
CCOC(=O)c1c(C)[nH]c(/C=C2\C(=O)Nc3ccccc32)c1C,residual activity,[10],74%
same,residual activity,[11],61%
same,residual activity,[5],84%
same,residual activity,[6],81%
same,residual activity,[8],89%
same,residual activity,[7],57%
O=C1NC(=O)C(c2cn(CCCn3ccnc3)c3ccccc23)=C1Nc1ccccc1,residual activity,[9],76%
same,residual activity,[16],111%
same,residual activity,[17],60%
same,residual activity,[4],72%
same,residual activity,[13],67%
same,residual activity,[6],66%
same,residual activity,[7],33%
O=S(=O)(NCCNC/C=C/c1ccc(Br)cc1)c1cccc2cnccc12,residual activity,[10],43%
same,residual activity,[11],8%
same,residual activity,[12],80%
same,residual activity,[13],22%
same,residual activity,[7],76%
